Screen size: about 3,600 compounds; about 900 (25%) were called active. The rule behind the calls is not given here. Only a sample is shown. Entries that show only a call come without a potency. Potency and affinity values are given separately.
molecular target: Protein Tat (Human immunodeficiency virus type 1 group M subtype B (isolate HXB2)) (UniProt P04608); test: inhibitors of Tat binding to TAR RNA, dose response, counter-screen for Vif-APOBEC3G degradation inhibitor project, biochemical, fluorescence polarization, FAM-labeled TAR RNA (AID 1117361); conditions: outcome: dose series up to 100 µM unless noted; series mostly up to 100 µM

| SMILES | outcome |
| --- | --- |
| CCOc1ccc(OCCOc2cccc(C(F)(F)F)c2)cc1 | inactive |
| Cn1c(CN2CCOCC2)nc2cc(NC(=O)c3ccc(F)cc3)ccc21 | inactive |
| C/C(=C1\SC(N2CCOCC2)=NC1=O)c1ccccc1 | inactive |
| O=C1N=C(N2CCOCC2)SC1=Cc1ccco1 | inactive |
| COc1cccc(/C=C2\SC(N)=NC2=O)c1OS(=O)(=O)c1ccccc1 | inactive |
| COc1cccc(-c2nc3n(n2)C(c2cccs2)C(C(=O)Nc2cccnc2)=C(C)N3)c1 (stereo not drawn) | inactive |
| O=C(CCc1ccccc1)NNC(=S)NCCc1ccccc1 | inactive |
| Cc1cc(C(C)(C)C)ccc1OCCN(C)C | inactive |
| COCCn1c(Sc2ccc(C)cc2)nc2c1c(=O)[nH]c(=O)n2C | inactive |
| Nc1nc(Cl)cc(N2CCC(c3cc(-c4ccc(Cl)cc4Cl)n[nH]3)CC2)n1 | inactive |
| CCOC(=O)N1CCN(S(=O)(=O)c2ccc3c(c2)C(C)C(=O)N3)CC1 (stereo not drawn) | inactive |
| O=C(Nc1ccc2oc(=O)ccc2c1)c1ccc(-c2ccc(Cl)cc2)o1 | inactive |
| COc1cccc(/C=N/n2c(N)c(S(=O)(=O)c3cccs3)c3nc4ccccc4nc32)c1 | inactive |
| COc1ccc(S(=O)(=O)N2CCN(C(=O)c3cc(-c4ccccc4OC)n[nH]3)CC2)cc1 | inactive |
| CCCN(C(=S)Nc1ccccc1)C1CCS(=O)(=O)C1 (stereo not drawn) | inactive |
| COc1cccc(C2NC(=O)NC(O)(C(F)(F)F)C2C(=O)c2cccnc2)c1OC (stereo not drawn) | inactive |
| CCn1c(COc2ccc3c(c2)OCO3)nnc1SCC(=O)c1ccc(Cl)cc1 | inactive |
| Nc1cccc(-c2nc3ccc(N)cc3s2)c1 | inactive |
| Cc1[nH]n(-c2nc(-c3ccccc3F)cc(=O)[nH]2)c(=O)c1CCO | inactive |
| NC(=O)C1Cc2ccccc2CN1C(=O)c1nn(Cc2ccccc2)c(=O)c2ccccc12 (stereo not drawn) | inactive |
| COc1ccc(/C=N/NC(=O)CN2CCN(Cc3ccccc3)CC2)cc1Br | inactive |
| COc1ccc(C2Nc3ccccc3C(=O)N2c2ccc(Cl)cc2)cc1Cn1cc([N+](=O)[O-])cn1 (stereo not drawn) | inactive |
| Cc1ccc(S(=O)(=O)N=Nc2c(O)[nH]c3ccccc23)cc1 | inactive |

| SMILES | outcome |
| --- | --- |
| CN(C)c1ccc(/C=N\NC(=O)c2csnn2)cc1 | inactive |
| CCC(Cc1ccccc1)NC(=O)C1CCN(S(=O)(=O)c2c(C)noc2C)CC1 (stereo not drawn) | inactive |
| COc1ccc(S(=O)(=O)N2CCC(C(=O)NCc3ccco3)CC2)cc1 | inactive |
| COc1ccc(OCCNS(=O)(=O)c2ccccc2)cc1 | inactive |
| CN1CCN(c2ccccc2NC(=O)C(Cc2ccccc2)n2cccc2)CC1 (stereo not drawn) | inactive |
| CCCCNC(=O)c1onc(CSc2cccc(OCC)c2)c1C(=O)O | inactive |
| COc1cccc(Cn2nnc(C(=O)NCCc3ccc(Cl)cc3)c2N)c1 | inactive |
| COc1cccc(-c2nn(C)c3sc(C(=O)Nc4ccc5c(c4)OCCO5)cc23)c1 | inactive |
| Cc1nc(N)nc(C)c1Cc1ccccc1 | inactive |
| CCOC(=O)C1=C(N)OC2=C(C(=O)CCC2)C1c1ccc(C)s1 (stereo not drawn) | inactive |
| O=C(O)Cc1ccc(C(=O)c2ccccc2)s1 | inactive |
| CCS(=O)(=O)N1CCN(C(=O)CC(C)C)CC1 | inactive |
| Cn1c(-c2ccc(Cl)cc2)ccc(C#N)c1=O | inactive |
| CCOC(=O)N1CCN(C(=O)c2cnc3n(c2=O)CCS3)CC1 | inactive |
| CCOC(=O)c1c(NC(=O)C(C)N2CCN(C(=O)c3ccco3)CC2)sc2c1CCCC2 (stereo not drawn) | inactive |
| Cn1c(CSc2nnc(SCc3ccccc3)s2)nc2ccccc21 | inactive |
| Nc1nc(SCc2ccccc2Cl)n[nH]1 | inactive |
| Nc1ccccc1-c1nnc(SCc2ccccc2Cl)[nH]c1=O | inactive |
| c1ccc(-n2c(SCc3ccncc3)nnc2-c2ccco2)cc1 | inactive |
| O=C(c1ccc(F)cc1)N1CCC(C(=O)N(Cc2ccccc2)c2ccccc2)CC1 | inactive |
| CCCCNC(=O)Oc1cccc(N2CCCC2=O)c1 | inactive |
| COCCn1c(N)c(NCc2ccccc2)c(=O)n(CC(=O)Nc2cc(C)ccc2C)c1=O | inactive |
| COc1ccc(C(C)=O)cc1CN1C(=O)NC2(CCCC2)C1=O | inactive |

| SMILES | outcome |
| --- | --- |
| COc1ccc(S(=O)(=O)N2CCC(NC(=O)OCc3c(Cl)cccc3Cl)CC2)cc1 | inactive |
| CN1CCN(S(=O)(=O)c2ccc(NC(=O)Nc3cccc(Cl)c3)cc2)CC1 | inactive |
| O=C(CSCc1ccc(Br)cc1)NC1CC1 | inactive |
| Oc1ccc(/C=C/c2cc(O)cc(O)c2)cc1 | inactive |
| COc1ccc(F)cc1S(=O)(=O)Nc1cc2c3c(c1)CC(=O)N3CCC2 | inactive |
| CCC(C)NC(=O)CSc1nc2n[nH]c(C)c2c(=N)n1-c1ccc(OC)cc1 (stereo not drawn) | inactive |
| CN1C(=O)C2(C(C#N)=C(N)Oc3c2oc(CO)cc3=O)c2ccccc21 (stereo not drawn) | inactive |
| CCOC(=O)C1=C(C)OC(N)=C(C#N)C1c1cc(Cl)c(OCC(N)=O)c(OC)c1 (stereo not drawn) | inactive |
| O=C(Cc1cccs1)Nc1cccc(-c2nc3ccccc3o2)c1 | inactive |
| Cc1ccc(-c2csc(NC(=O)Cc3cccs3)n2)cc1C | inactive |
| Cc1nc2ccc(NC(=O)Cc3cccs3)cc2s1 | inactive |
| COC(=O)c1ccccc1NC(=O)CNC(=O)c1ccc(OC)cc1 | inactive |
| COC(=O)C1=C(CSc2nc3ccccc3o2)NC(=O)NC1c1cc(C)ccc1C (stereo not drawn) | inactive |
| COc1ccc(NS(=O)(=O)c2cc(N=Nc3c(O)[nH]c(=O)[nH]c3=O)ccc2Cl)cc1 | inactive |
| CC1(C)C2CCC1(C)C(OC(=O)C[n+]1ccccc1)C2 (stereo not drawn) | inactive |
| CC(=O)Nc1nnc(SCC(=O)N2CCCc3ccccc32)s1 | inactive |
| CCc1ccccc1NC(=O)N1CCc2ccccc21 | inactive |
| COc1ccc(-c2nc(CS(=O)CC(=O)NC3CCCc4ccccc43)c(C)o2)cc1OC (stereo not drawn) | inactive |
| Cc1ccc(S(=O)(=O)N2CCCC(C(=O)O)C2)s1 (stereo not drawn) | inactive |
| O=S(=O)(c1ccc(Br)s1)N1CCCCC1 | inactive |
| CCN(CC)CCNC1=NCCn2c1cc1cc(OC)ccc12 | inactive |
| CCc1noc(N)c1C(=O)Nc1ccc(F)c(Cl)c1 | inactive |
| CCNC(=O)NC(=O)C(C)OC(=O)c1oc2ccc(OCC)cc2c1C (stereo not drawn) | inactive |

| SMILES | outcome |
| --- | --- |
| Cc1c(-c2ccccc2)nc2ccccc2c1C(=O)O | inactive |
| Cc1cc(C#N)c2ccccc2n1 | inactive |
| CCCCOc1ccc(C(=O)OC(C)CN(C)C)cc1 (stereo not drawn) | inactive |
| Clc1ncnc2scc(-c3ccccc3)c12 | inactive |
| CCC(=O)Nc1cccc(Oc2nc(C)cc(C)c2C#N)c1 | inactive |
| Cc1nn(Cc2ccccc2)c(C)c1NC(=O)c1cc(-c2ccc3c(c2)OCO3)on1 | inactive |
| O=C(OCc1ccc(Cl)cc1)c1cnccn1 | inactive |
| O=C(CN1CCN(c2nc(-c3ccccc3)cs2)CC1)Nc1ccc2c(c1)OCO2 | inactive |
| NNC(=O)CCN1CCN(C(c2ccccc2)c2ccccc2)CC1 | inactive |
| Cc1ccccc1CS(=O)(=O)CCC(=O)NCCN1CCN(c2cccc(Cl)c2)CC1 | inactive |
| CCOC(=O)CSc1ncnc2c1cnn2-c1ccc(C)cc1 | inactive |
| COc1ccc(-n2nnnc2-c2ccccc2)cc1 | inactive |
| COc1cnc(SCc2c(Cl)cccc2Cl)nc1Cl | inactive |
| CC(NC(=O)CSc1nnc2n1CCCCC2)c1ccccc1Cl (stereo not drawn) | inactive |
| Clc1c(-c2nnc3n2CCC3)sc2ccccc12 | inactive |
| Cc1cc2cc3c(=O)[nH]c(=O)nc-3n(CC(O)C(O)C(O)CO)c2cc1C (stereo not drawn) | inactive |
| CCCn1nc(NC(=O)c2ccccn2)c2cc3cc(C)ccc3nc21 | inactive |
| O=C1COc2ccc(C(=O)CSc3nnc(-c4cccs4)n3Cc3ccccc3)cc2N1 | inactive |
| COc1cc2ccccc2cc1C(=O)N1CCN(c2ccccc2O)CC1 | inactive |
| CCOCCNC(=O)c1ccccc1C(=O)NCCOCC | inactive |
| COc1ccc(Oc2nc(C)cc(C)c2C#N)cc1 | inactive |
| COC(=O)COn1c(-n2nc(C)cc2C)nc2ccccc2c1=O | inactive |
| Cc1ccc(S(=O)(=O)n2ccc(=O)[nH]2)cc1 | inactive |

| SMILES | outcome |
| --- | --- |
| CCN(CC)C(=O)c1sc(NC(=O)c2ccc3c(c2)OCO3)c(C#N)c1C | inactive |
| CCOC(=O)c1c(NC(=O)c2cc(CC(C)C)on2)sc(C(C)=O)c1C | inactive |
| O=C(COC(=O)C12CC3CC(CC(Br)(C3)C1)C2)Nc1ccc2[nH]c(=O)[nH]c2c1 | inactive |
| COc1cc(CC(=O)NCC(C)(C)N2CCOCC2)cc(OC)c1OC | inactive |
| CCC(Sc1nc(-c2ccccc2)cc(=O)[nH]1)C(=O)O (stereo not drawn) | inactive |
| N#C/C=C\Oc1ccc(Cl)cc1N | inactive |
| COc1ccccc1OCCOc1ccccc1/C=N/n1cnnc1 | inactive |
| Cc1c(C(=O)N2CCN(c3ccccc3F)CC2)sc2nc(-c3ccccc3)cn12 | inactive |
| CN(c1ccc(C(=O)N2CCc3ccccc3C2)cc1)S(C)(=O)=O | inactive |
| COc1ccc(C)cc1NC(=O)COC(=O)CCC(=O)c1cccs1 | inactive |
| CCn1c(N)c(C(=O)NCc2ccc3c(c2)OCO3)sc1=S | inactive |
| CCCn1nc2cc(C(=O)NCc3ccc4c(c3)OCO4)ccc2c1OCC | inactive |
| COC(=O)C1=C(O)/C(=C/c2cccc(OC)c2O)N=C1C | inactive |
| COC(=O)C1=C(O)/C(=C\c2ccc(CNC(=O)C(=O)Nc3ccc(C)c(C)c3)o2)N=C1C | inactive |
| CCOC(=O)c1c(C)c(/C=N/Nc2ccccc2)n(C)c1C | inactive |
| CCC(C)Nc1nc2c(c(=O)[nH]c(=O)n2C)n1CCC(C)C (stereo not drawn) | inactive |
| COC(=O)c1cn[nH]c1NC(=S)Nc1ccc(C)cc1Cl | inactive |
| CCCCNC(=O)C1CCCN(S(=O)(=O)c2ccc(-n3cnnn3)cc2)C1 (stereo not drawn) | inactive |
| CCN(CC)c1ccc(C2C3CCCCC3(O)CCN2CC(=O)Nc2ccccc2)cc1 (stereo not drawn) | inactive |
| COc1ccccc1NC(=O)c1cc2ccccc2o/c1=N\O | inactive |
| CC1CN(S(=O)(=O)c2cc(C(=O)NCc3ccncc3)ccc2Cl)CC(C)O1 (stereo not drawn) | inactive |

— PubChem BioAssay AID1117361 (Southern Research Institute, 2015)
